Among the data in PubChem BioAssay are composite z-score and z-score values, retold here.

Assay [1] has as its system Human papillomavirus type 1a protein E7 (residues 44-93). As to the kind of experiment: small molecules binding HPV E7 44-93 – biochemical, small-molecule microarray, residues 44-93, 635 nm fluorescence, primary screen (AID 1108).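 Note: E7 fragment applied at 1 µg/mL in TBST for 1 h at 4 C; score combines spot fluorescence with its signal to noise ratio.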 As to conditions: fluorescence 635 nm, higher = more signal.
Assay [2] is described as follows: hepatitis C replication reporter changes, two-sided – Huh7 cells, luciferase reporter, HCV replication inhibitor project, primary screen (AID 1109).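 Note: huh7 hepatoma cells harbouring a luciferase neomycin HCV replicon reporter; luciferase luminescence as measure of HCV replicon replication; test concentration not given here.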 As to conditions: Huh7 HCV replicon luciferase reporter, 48 h; higher = more signal. (In general: A reporter such as luciferase makes a cellular process visible.)
The target in assay [3] is Left-right determination factor 2 (Homo sapiens) (UniProt O00292). As to the kind of experiment: small molecules binding LEFTY2 protein – biochemical, small-molecule microarray, 635 nm fluorescence scan, primary screen (AID 1110). The following applies: higher = more signal.
Sequence of Left-right determination factor 2 (Homo sapiens) (O00292 whole entry, looked up): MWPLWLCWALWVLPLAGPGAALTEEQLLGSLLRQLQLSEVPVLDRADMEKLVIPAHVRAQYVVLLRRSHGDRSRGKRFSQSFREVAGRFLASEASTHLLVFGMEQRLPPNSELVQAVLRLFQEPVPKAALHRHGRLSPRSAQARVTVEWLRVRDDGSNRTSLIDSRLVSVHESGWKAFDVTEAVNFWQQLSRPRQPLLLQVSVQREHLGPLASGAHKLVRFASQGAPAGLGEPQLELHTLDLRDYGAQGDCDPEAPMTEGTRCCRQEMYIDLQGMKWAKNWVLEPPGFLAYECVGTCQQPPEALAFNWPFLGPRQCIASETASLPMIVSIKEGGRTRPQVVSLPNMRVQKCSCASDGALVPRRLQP
Assay [4] addresses Calmodulin-1 (Homo sapiens) (UniProt P0DP23). The assay is described as follows: small molecules binding calmodulin-1 with EGTA – biochemical, small-molecule microarray, Cy5-labelled CALM1, profiling panel (AID 1111).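 Note: labelled calmodulin applied in Tris saline Tween buffer holding calcium plus EGTA and DTT.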 The following applies: Cy5-CALM1 binding fluorescence, higher = more signal.
The target is the same in assay [5]. As to the kind of experiment: small molecules binding Ca-loaded calmodulin-1 – biochemical, small-molecule microarray, Cy5-labelled CALM1, plus calcium, artefact control for SMM control-protein annotation, profiling panel (AID 1112).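 Note: score merges spot fluorescence with signal to noise from triplicate slides.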 As to conditions: Cy5-CALM1 binding fluorescence, higher = more signal.
Assay [6] is described as follows: probe aWnt5a binding to arrayed compounds – biochemical, biotinylated probe, 635/667 nm fluorescence, primary screen (AID 1113).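 Note: score merges 667 nm fluorescence intensity with signal-to-noise per printed feature.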 As to conditions: small-molecule microarray, higher = more signal.
Assay [7] can be described thus: probe aShh binding to arrayed compounds – biochemical, biotinylated probe, 635/667 nm fluorescence, primary screen (AID 1114).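 Note: probe is biotin-labelled aShh protein from a stem cell growth factor screen; measures binding of labelled protein to compounds printed on the slide; score merges feature fluorescence at 667 nm with signal-to-noise.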 The following applies: small-molecule microarray, higher = more signal.
Assay [8] can be described thus: probe aNog binding to arrayed compounds – biochemical, biotinylated probe, 635/667 nm fluorescence, primary screen (AID 1115).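 Note: probe is biotinylated aNog protein used at 0.15 µg/mL for 1 h at 4 C; z-score combines 667 nm fluorescence of each spot with its signal to noise.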 As to conditions: small-molecule microarray, higher = more signal.
The target of assay [9] is Torsin-1A-interacting protein 1 (Homo sapiens) (UniProt Q5JTV8). As to the kind of experiment: compound microarray binding of lysate hLAP1 – cell lysate, small-molecule microarray, COS7 lysate, 635/667 nm fluorescence, primary screen (AID 1116). As to conditions: 635 nm fluorescence, higher = more signal.
Sequence of Torsin-1A-interacting protein 1 (Homo sapiens) (Q5JTV8 whole entry, looked up): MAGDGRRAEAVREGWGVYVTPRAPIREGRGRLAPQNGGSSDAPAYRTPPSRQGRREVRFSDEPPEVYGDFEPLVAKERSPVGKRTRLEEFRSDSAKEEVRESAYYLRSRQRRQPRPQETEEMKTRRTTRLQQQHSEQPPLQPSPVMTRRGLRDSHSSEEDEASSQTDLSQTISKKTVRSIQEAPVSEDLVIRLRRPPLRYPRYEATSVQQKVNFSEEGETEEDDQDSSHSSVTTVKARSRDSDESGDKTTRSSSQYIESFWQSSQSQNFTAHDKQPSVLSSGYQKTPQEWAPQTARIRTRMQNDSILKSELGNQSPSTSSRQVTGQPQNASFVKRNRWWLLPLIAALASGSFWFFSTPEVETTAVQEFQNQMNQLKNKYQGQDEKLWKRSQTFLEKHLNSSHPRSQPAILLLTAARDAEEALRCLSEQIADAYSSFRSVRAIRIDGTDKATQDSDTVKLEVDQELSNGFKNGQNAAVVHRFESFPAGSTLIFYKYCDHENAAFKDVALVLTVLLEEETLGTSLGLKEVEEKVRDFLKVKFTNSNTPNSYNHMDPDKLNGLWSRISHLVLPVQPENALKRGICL
Assay [10] has as its target Alpha-bungarotoxin (Bungarus multicinctus) (UniProt P60615). As to the kind of experiment: compounds binding labelled alpha-BTX control protein – biochemical, small-molecule microarray, Alexa647 label, 635/667 nm fluorescence, artefact control for SMM control protein annotation, profiling panel (AID 1117). The following applies: alpha-BTX-A647 binding fluorescence, higher = more signal.

Sequence of Alpha-bungarotoxin (Bungarus multicinctus) (P60615 whole entry, looked up): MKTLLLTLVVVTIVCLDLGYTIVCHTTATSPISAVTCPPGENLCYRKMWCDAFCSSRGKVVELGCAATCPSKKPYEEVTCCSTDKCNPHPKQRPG

For `Cc1cc2c(nc1C)CCCN2CC(O)CN1CCCc2nc(C)c(C)cc21`, the composite z-score was 0.142 in assay [1]; 0.368 in [3]; 0.239 in assay [4]; -0.322 in [5]; 0.308 in assay [6]; 0.699 in [7]. In addition, the results for the composite z-score in assay [8], in assay [9] and in assay [10] were 0.568, 3.26 and 1.42, respectively. For the same compound, the z-score in [2] was -0.107.

Take `CO[C@@H]1COC(=O)[C@H](CCSC)NC(=O)CC=C[C@@H](C)COC(=O)CCC[C@H]1C`: the composite z-score was -1.18 in assay [1]; 1.65 in [3]; -1.94 in assay [4]; -2.51 in [5]; -0.175 in assay [6]; -0.214 in assay [7]. The composite z-score in assay [8] was -0.472; in [9], 0.813; in [10], -0.354. In assay [2], this compound yielded a z-score of -0.346.

Regarding `O=C1C[C@@H](O)[C@@H](O)[C@@H]2[C@@H]3C(=O)N(c4cccc(Oc5ccccc5)c4)C(=O)[C@@H]3CC[C@H]12`, the composite z-score in [1] is -0.252; in assay [3] it was 0.43; in [4], 0.118; in assay [5] it was -0.294; in assay [6] it was -0.128; in assay [7], -0.366. The composite z-score in assay [8] was -0.341; in assay [9], 0.132; in [10], 0.62. In addition, the z-score in assay [2] stood at 0.33.

On to `COC(=O)NCC=Cc1nc(CCCO)co1`, for which the composite z-score is 0.722 in [1]; 0.493 in assay [3]; -0.368 in assay [4]; -0.98 in [5]; -0.0462 in assay [6]; 0.0141 in assay [7]. The results for the composite z-score in assay [8], in assay [9] and in assay [10] were -0.137, 0.116 and -0.498, respectively. Also, the z-score in assay [2] is -0.0343.

Consider `CCOC(=O)[C@H](CC(C)C)NC(=O)CCC1CC(OC(=O)NCCc2ccc(F)cc2)CC2(CCCC(COC(=O)NCCC(C)C)O2)O1` (stereo not given in full), for which the composite z-score was 0.48 in assay [1]; 0.344 in assay [3]; 0.586 in [4]; -0.216 in [5]; -0.0383 in [6]; -0.0733 in assay [7]. Besides, the composite z-score in [8] was -0.108; in assay [9], -0.0671; in assay [10], 1.21. The compound further came in with a z-score in assay [2] of 0.314.

As for `CO[C@H]1COC(=O)[C@@H](C)COC(=O)[C@H](C)NC(=O)CC=C[C@H]1C`, the composite z-score in assay [1] is -0.328; in assay [3], 1.28; in [4], -0.451; in assay [5], -1.98; in [6], -0.178; in assay [7], -0.243. For the same compound, the composite z-score was -0.379 in assay [8], -0.15 in assay [9] and -0.354 in [10]. Also, in assay [2], the z-score is -0.399.

Consider `CO[C@H]1COC(=O)[C@H](C)NC(=O)[C@@H](C)COC(=O)[C@H]2CCCN2C(=O)CC=C[C@H]1C`, for which the composite z-score in [1] was 0.13; in assay [3] it was 0.663; in assay [4], -0.538; in assay [5], -1.38; in [6], -0.144; in assay [7] it was -0.24. The composite z-score in assay [8] is -0.28; in assay [9], 0.109; in [10], -0.0339. The same compound showed a z-score in assay [2] of -0.328.

Regarding `CCOC(=O)CCN1C(=O)[C@H]2[C@H]3[C@H](O)[C@H](O)CC(=NNC(=O)OCc4ccccc4)[C@@H]3CC[C@H]2C1=O`, the composite z-score in assay [1] was 0.582; in assay [3], 0.929; in [4], 0.634; in assay [5], -0.0903; in assay [6], -0.0819; in [7] it was -0.0035. Besides, the composite z-score was -0.147 in assay [8], 0.754 in [9] and 0.999 in [10]. The compound further yielded a z-score in assay [2] of -0.582.

Consider `CCOC(=O)[C@H](Cc1ccccc1)NC(=O)CCC1CC(OC(=O)NCc2ccc3c(c2)OCO3)CC2(CCCC(COC(=O)NCCc3ccccc3OC)O2)O1` (stereo not given in full), for which the composite z-score in [1] is 1.39; in assay [3] it was 0.816; in assay [4], 0.627; in assay [5], 0.157; in assay [6], -0.0944; in assay [7], -0.0471. The composite z-score in [8] was -0.0125; in [9], 0.775; in [10], 1.11. The compound also came in with a z-score in assay [2] of -1.11.

Consider `O=C1CCCC=C1C(CCc1ccccc1)OC(=O)c1ccc(Br)cc1` (stereo not given), for which the composite z-score was -2.1 in assay [1]; 0.572 in [3]; -1.11 in assay [4]; -0.622 in [5]; -0.124 in assay [6]; -0.147 in [7]. Further, the composite z-score in [8] is -0.348; in assay [9], -0.108; in assay [10] it was -0.334. This compound also returned a z-score in assay [2] of 1.15.

Regarding `COc1ccc(C#C[C@@H]2C=C[C@H](OC(C)=O)[C@@H](COC(C)=O)O2)cc1`, the composite z-score in [1] is 0.318; in assay [3], 0.591; in [4] it was -0.268; in assay [5] it was -0.534; in assay [6], -0.2; in assay [7] it was -0.0471. Further, the composite z-score was -0.208 in [8], 0.257 in [9] and 0.193 in [10]. Also, the z-score in [2] is -2.21.

Turning to `CCC1=NOC(CCC2CC(OC(=O)NCc3cccc4c3OCO4)CC3(CCCC(COC(=O)NCCc4ccccc4OC)O3)O2)C1` (stereo not given), the composite z-score in [1] is 1.21; in assay [3], 0.0276; in [4] it was 1.21; in assay [5], 0.712; in [6], -0.139; in assay [7] it was -0.0793. Further, the composite z-score in assay [8] is 0.249; in assay [9], 0.528; in assay [10], 0.473. The compound further showed a z-score in assay [2] of -1.35.

Take `COC(=O)CC=C[C@@H](C)[C@@H](C=NOC[C@H]1O[C@H](c2ccccc2)C=C[C@@H]1Oc1ccc(OC)cc1)NS(=O)(=O)c1ccc(C)cc1`: the composite z-score in [1] is -1.1; in assay [3], -0.233; in assay [4], -1.07; in assay [5], -0.467; in assay [6], -0.147; in assay [7], -0.112. Besides, the composite z-score in [8] is -0.181; in assay [9], -0.306; in assay [10], -0.183. The compound further had a z-score in assay [2] of -0.787.

For the compound `C=C(C)C(=O)OCC1CN2[C@@H](CC[C@@H](C)[C@@H]2c2ccc(Br)cc2)C(=O)O1` (stereo not given in full), the composite z-score in assay [1] is 0.0141; in assay [3] it was 0.501; in assay [4], -0.15; in assay [5], -0.566; in assay [6] it was -0.199; in [7] it was -0.229. In addition, the values for the composite z-score in assay [8], in assay [9] and in assay [10] were 0.184, 0.522 and 0.499, respectively. The z-score in [2] turned out to be 0.159.

With `COC(=O)CC=C[C@H](C)[C@@H](OCc1cccc(Br)c1)[C@@H](C)[C@H](OC)C1CCCCC1`, the composite z-score was -0.835 in [1]; 0.388 in [3]; -0.893 in [4]; -1.07 in [5]; -0.0944 in [6]; -0.282 in [7]. In addition, the values for the composite z-score in assay [8], in assay [9] and in assay [10] were -0.449, -0.343 and -0.308, respectively. The z-score in [2] is -0.291.

As to `CCOC(=O)[C@H](CC(C)C)NC(=O)CCC1CC(OC(=O)NCc2cccc3ccccc23)CC2(CCCC(COC(=O)NCCOc3ccccc3)O2)O1` (stereo not given in full), the composite z-score in [1] is 1.32; in [3], 0.518; in assay [4], 0.721; in assay [5] it was -0.143; in assay [6] it was 0.0162; in assay [7] it was -0.253. The composite z-score in [8] is -0.311; in assay [9], 0.556; in assay [10] it was 0.266. The compound also yielded a z-score in [2] of -0.687.

With `CC(=O)OC[C@H]1O[C@H](CCON=C2[C@H]3CCn4c(=O)n(-c5ccccc5)c(=O)n4[C@H]3[C@H](O)[C@@H]3O[C@H]23)C=C[C@@H]1OC(C)=O`, the composite z-score is 0.253 in assay [1]; 0.5 in assay [3]; -0.151 in [4]; -0.354 in [5]; 0.0001 in [6]; 0.089 in assay [7]. In addition, the composite z-score in [8] came to 0.449; in assay [9], 0.322; in assay [10] it was 0.415. The z-score in assay [2] is -4.82.

For `CCCCC#C[C@@H]1C=C[C@H](Oc2cc(OC)c(OC)c(OC)c2)[C@@H](COC(=O)OCC)O1`, the composite z-score in assay [1] was -0.709; in [3], 0.144; in assay [4], -0.659; in [5], -0.986; in assay [6], -0.124; in [7], -0.276. Further, the composite z-score was -0.158 in [8], 0.0606 in assay [9] and 0.624 in assay [10]. Also, the z-score in assay [2] was -0.548.
